Where “and” joins values, the source holds several entries; their conditions need not be identical. Identical values can stand only once. Records with an inconclusive call do not appear. Calls of active or inactive are those of the source. Unless noted, calls come from the whole dose curve; as a rule, active = well fitted curve in the direction sought with a large enough effect; inconclusive = small, poorly fitted or top-dose-only effect, or another doubt; inactive = no such curve, though single readings can be large; an effect the other way counts as inactive or inconclusive.

Experiment [1] concerns the target Glucocorticoid receptor (Homo sapiens) (UniProt P04150). The experiment can be described thus: GR-GFP Redistribution (AID 450;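 active = compounds whose dose series gives a full or clear partial fitted curve of increased nuclear translocation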; note: potency is the fitted concentration of half-maximal effect). The settings on record: U2OS GR-GFP nuclear translocation, laser cytometry, 2 h.
Experiment [2] shares this target. The experiment can be described thus: GR-EFC Redistribution (AID 451; calls by dose curve; note: potency is the fitted concentration of half-maximal effect). To be noted: CHO-K1 GR-EFC translocation, beta-gal luminescence, 2 h. The method in brief: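 CHO-K1 cells stably expressing nuclear-localized β-gal enzyme acceptor and GR fused C-terminally to the enzyme donor fragment; ligand-driven nuclear translocation restores β-gal by complementation. Compounds titrated up to 46 uM final, 2 h at 37 °C; luminescence read.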

Experiment [3] deals with Mitogen-activated protein kinase 10 (Mus musculus) (UniProt Q61831). The experiment can be described thus: JNK3 AlphaScreen Assay (AID 530; active = well fitted curve in either direction with a large enough effect, not every such curve was filed as active;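 note: kinase came from lysate of stimulated human HepG2 cells; signal reports phosphorylation of biotinylated GST-cJun 1-79 at Ser73 with 10 µM ATP; % is set by controls: 0 for no effect and ±100 for the full control effect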). The method in brief:
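Inhibitors reduce antibody binding to phosphorylated biotin-cJun, lowering AlphaScreen luminescence. Lysates from HepG2 cells pre-activated by IL-1beta plus TNF-alpha supplied JNK3; compounds were titrated.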

For experiment [4], the target named is 3',5'-cyclic-AMP phosphodiesterase 4B (Homo sapiens) (UniProt Q07343). The experiment can be described thus: qHTS Assay for Inhibitors of PDE-IV (AID 607; active = well fitted activation curve with a large enough effect in the main read-out, with a control signal flat, not every such curve was filed as active; note: % of control where 0% means no effect). The method in brief: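 HEK293 ACTOne cells with CNG channel (1000/well), endogenous PDE4; membrane potential dye, compounds up to 22.9 uM final. Fluorescence Ex 535/Em 590; RO 20-1724 (100 uM final) as reference.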
In general terms: Quantitative high-throughput screening tests each substance at several concentrations.

The nature of experiment [5]: qHTS Assay for Lipid Storage Modulators (AID 1519; calls by dose curve). The settings on record: Drosophila S3 cells, BODIPY lipid droplet/cell ratio, laser cytometry, cells loaded with oleic acid; for activity change, negative = inhibition: at 57.5 µM (top of the series). The method in brief:
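Cells seeded at 5,000 per well were treated with compounds over a concentration series and loaded with oleic acid (400 uM, as added). Lipid droplet fluorescence (488 nm excitation, 500-530 nm channel) was read by laser-scanning cytometry and normalized to 20 uM Triacsin C.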

In experiment [6] the target is DNA dC->dU-editing enzyme APOBEC-3G (Homo sapiens) (UniProt Q9HC16). The experiment can be described thus: qHTS for inhibitors of Vif-A3G interactions: Validation (AID 588379). Note: 0% is about no effect. The method in brief:
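HeLa cells stably expressing Vif and A3G-eYFP, 700 cells/well, incubated overnight at 37 deg C, then exposed to compound overnight at 37 deg C. Inhibition of Vif-mediated degradation read as increased yellow fluorescence (Ex 488/Em 500-530) by laser-scanning cytometry.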

The test system of experiment [7] is Zika virus NS2B-NS3 protease. The experiment can be described thus: Primary screen GU AMC qHTS for Zika virus inhibitors (AID 1347154).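 Note: 0% = no-inhibitor control and -100% = no-enzyme control; nearly all actives have a fitted effect of over 70% in size.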 A digest of the protocol: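 Unlinked Zika NS2B hydrophilic domain/NS3 protease domain noncovalent complex (25 nM final) in 10 mM Tris-HCl pH 8.0, 0.01% Tween 20, with AMC peptide substrate. Fluorescence (ex 340, em 450 nm) change over 15 min, room temperature; percent inhibition fitted to 4-parameter Hill equation.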

Experiment [8] can be described thus: Primary qHTS for small molecule stabilizers of the endoplasmic reticulum resident proteome: Secreted ER Calcium Modulated Protein (SERCaMP) assay (AID 1508630). Note: % is set by controls: 0 for no effect and ±100 for the full control effect. A digest of the protocol: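 GLuc-SERCaMP-expressing SH-SY5Y cells, pretreated 16 h with compound, are challenged with thapsigargin to empty ER calcium stores; after 4 h, coelenterazine is added directly to the medium and luminescence is imaged.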

Experiment [9] concerns the target Cytochrome P450 1A2 (Homo sapiens) (UniProt P05177). The experiment can be described thus: p450-cyp1a2 (AID 410; calls by dose curve; note: potency is the fitted concentration of half-maximal effect). The method in brief:
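Luminescent readout of luciferin formed from Luciferin-ME by human CYP1A2; data normalized against complete inhibition by 57 uM furafylline. Enzyme 20nM, substrate 100uM at Km, 100mM KPO4 buffer, 60 min reaction at room temperature.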

The nature of experiment [10]: NFAT Signaling Pathway (AID 444; active = well fitted curve in either direction with a large enough effect, not every such curve was filed as active;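 note: carbachol stimulus at about its EC50 of 1 µM final; % is set by controls: 0 for no effect and ±100 for the full control effect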). The settings on record: Jurkat NFAT-bla M1, carbachol, beta-lactamase ratio, 5 h. The method in brief:
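Jurkat cells carrying an NFAT-driven β-lactamase reporter and co-transfected muscarinic M1 receptor were treated with compound plus carbachol (1 uM final, an EC50 level) for 5 h at 37 °C. CCF4 loading followed for 1 h at RT; 460/530 nm ratio gave %activity.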

The nature of experiment [11]: Stat Signaling Pathway (AID 446; active = well fitted curve in either direction with a large enough effect, not every such curve was filed as active;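 note: ME-180 cervical cancer cells given 40 pM IL-6 alongside compound; SIE-controlled beta-lactamase reporter measured as 460/530 nm FRET emission ratio; % is set by controls: 0 for no effect and ±100 for the full control effect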). The settings on record: ME-180 SIE beta-lactamase reporter, IL-6 stimulated, 5 h. A digest of the protocol: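 ME-180 cells carrying a SIE-driven beta-lactamase reporter are stimulated with 40 pM IL-6 for 5 h at 37C in the presence of compound. The 460/530 nm FRET substrate ratio is read after 2.5 h at RT. Data are normalised to 300 pM IL-6 and to 125 nM JAK inhibitor controls.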

The target in experiment [12] is Cytochrome P450 2C19 (Homo sapiens) (UniProt P33261). The experiment can be described thus: qHTS Assay for Inhibitors and Substrates of Cytochrome P450 2C19 (AID 899). Note: potency is the fitted concentration of half-maximal effect; nearly all actives have a fitted effect of over 60% in size. A digest of the protocol: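 Human CYP2C19 (5nM) with Luciferin-H EGE at 10uM (its KM) in 50mM KPO4 was preincubated with compound for 10 min at 37C. NADPH regeneration started a 60 min 37C reaction. Luciferin was read by luminescence, normalized to 57uM ketoconazole.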

Experiment [13] concerns the target Ubiquitin carboxyl-terminal hydrolase 1 (Homo sapiens) (UniProt O94782). The experiment can be described thus: Inhibitors of USP1/UAF1: Pilot qHTS (AID 504865).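 Note: rhodamine fluorescence freed from ubiquitin-rhodamine substrate followed over time; top concentration of the series differs between compounds; % is set by controls: 0 for no effect and ±100 for the full control effect; nearly all actives have a fitted effect of over 35% in size.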 A digest of the protocol: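 1nM USP1/UAF1 + cpd, 15 min RT; start w/ Ub-Rho 150nM final; kinetic FL 480/540 nm, 6 reads q60 s. Buffer 50mM HEPES pH 7.8, 0.5mM EDTA, 1mM TCEP, 0.01% Tween-20, 0.1 mg/ml BSA.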

Experiment [14] can be described thus: AP1 Signaling Pathway (AID 357; active = well fitted curve in either direction with a large enough effect, not every such curve was filed as active; note: % is set by controls: 0 for no effect and ±100 for the full control effect). The settings on record: ME-180 (cervical carcinoma) AP-1-bla reporter, EGF-induced, beta-lactamase ratio, 5 h; at 38 µM (top of the series). The method in brief: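 Cells are seeded overnight, exposed to compound titrations and an EC50 level of EGF for 5 hours at 37 °C, then loaded with CCF4 dye for 2.5 hours. Beta-lactamase activity under the AP-1 element is read as a blue/green ratio.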

The target of experiment [15] is Guanine nucleotide-binding protein G(i) subunit alpha-1 (Homo sapiens) (UniProt P63096). The experiment can be described thus: qHTS Assay for Inhibitors of RGS12 GoLoco Motif Activity (Green Fluorophore) (AID 879).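 Note: 0% = labeled peptide with Gαi1 and full inhibition = labeled peptide alone without protein; negative values mean loss of peptide binding seen as reduced polarization.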 The method in brief:
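Fluorescence polarization assay: 50 nM Gαi1 with 10 nM FITC-labeled RGS12 GoLoco peptide in 10 mM Tris pH 7.5, 150 mM NaCl, 0.1 mM GDP, 0.05% NP40, 10 min at room temperature with compound.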

Experiment [16] addresses Cytochrome P450 3A4 (Homo sapiens) (UniProt P08684). The experiment can be described thus: qHTS Assay for Activators of Cytochrome P450 3A4 (AID 885). Note: nearly all actives have a fitted effect of over 65% in size. A digest of the protocol: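 Human CYP3A4 (20 nM) with Luciferin-PPXE at 25 uM (its KM) in 200 mM KPO4; 10 min compound preincubation, then NADPH regeneration and 60 min reaction at RT. Luciferin read by luminescence; normalized to 57 uM ketoconazole full inhibition.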

Experiment [17] is described as follows: qHTS Assay for Identification of Small Molecule Agonists for Thrombopoietin (TPO) Signaling Pathway (AID 917). Note: % is set by controls: 0 for no effect and ±100 for the full control effect. A digest of the protocol:
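Activators of TPO signaling were sought in murine Ba/F3 cells transfected with the human receptor, using a luciferase gene driven by the Glycoprotein IIb promoter; 24-hr compound exposure at 37 C alongside 26 pM TPO, in IL-3-free medium.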

Experiment [18] has as its target Pyruvate kinase (Leishmania mexicana) (UniProt Q27686). The experiment can be described thus: qHTS Validation Assay for Inhibitors of Leishmania Mexicana Pyruvate Kinase (AID 945).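 Note: 0% = DMSO only neutral control wells.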 A digest of the protocol:
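Eight-point qHTS titrations; enzyme 0.2 nM LmPYK (E451W mutant); substrates 0.5 mM PEP, 0.1 mM ADP; 7 mM MgCl2; 1 h room temperature; PKLight luminescence normalized to neutral control.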

In experiment [19] the target is alpha-glucosidase (Oryza sativa, rice) (UniProt Q653V4). The experiment can be described thus: Counterscreen for Glucocerebrosidase Inhibitors: qHTS Assay for Rice alpha-Glucosidase at pH 5.0 (AID 997).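 Note: 0% = full activity with enzyme and -100% = basal without enzyme.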 A digest of the protocol: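 Rice alpha-glucosidase (4 nM final) with 400 uM 4-methylumbelliferyl-alpha-D-glucopyranoside in citrate buffer pH 5.0, 20 min at room temperature, stopped at pH 10; fluorescence 365/440 nm, compounds 0.7 nM–77 uM, AC50 from Hill fits.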

[20] abbreviates: measured here: cell count channel max response.
[21] abbreviates: measured here: lipid channel max response.

Chain of DNA dC->dU-editing enzyme APOBEC-3G (Homo sapiens) (Q9HC16 whole entry, looked up): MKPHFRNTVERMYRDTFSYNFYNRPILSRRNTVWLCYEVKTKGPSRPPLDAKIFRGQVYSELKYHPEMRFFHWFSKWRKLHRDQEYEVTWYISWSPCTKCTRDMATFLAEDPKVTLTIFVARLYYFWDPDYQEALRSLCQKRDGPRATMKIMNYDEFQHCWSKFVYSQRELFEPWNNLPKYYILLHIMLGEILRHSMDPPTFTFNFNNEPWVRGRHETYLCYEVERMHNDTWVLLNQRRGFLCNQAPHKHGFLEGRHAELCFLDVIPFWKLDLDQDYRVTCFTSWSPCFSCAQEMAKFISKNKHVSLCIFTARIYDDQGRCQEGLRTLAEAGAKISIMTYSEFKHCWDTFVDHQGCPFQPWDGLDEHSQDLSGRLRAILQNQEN
Chain of Cytochrome P450 2C19 (Homo sapiens) (P33261 whole entry, looked up): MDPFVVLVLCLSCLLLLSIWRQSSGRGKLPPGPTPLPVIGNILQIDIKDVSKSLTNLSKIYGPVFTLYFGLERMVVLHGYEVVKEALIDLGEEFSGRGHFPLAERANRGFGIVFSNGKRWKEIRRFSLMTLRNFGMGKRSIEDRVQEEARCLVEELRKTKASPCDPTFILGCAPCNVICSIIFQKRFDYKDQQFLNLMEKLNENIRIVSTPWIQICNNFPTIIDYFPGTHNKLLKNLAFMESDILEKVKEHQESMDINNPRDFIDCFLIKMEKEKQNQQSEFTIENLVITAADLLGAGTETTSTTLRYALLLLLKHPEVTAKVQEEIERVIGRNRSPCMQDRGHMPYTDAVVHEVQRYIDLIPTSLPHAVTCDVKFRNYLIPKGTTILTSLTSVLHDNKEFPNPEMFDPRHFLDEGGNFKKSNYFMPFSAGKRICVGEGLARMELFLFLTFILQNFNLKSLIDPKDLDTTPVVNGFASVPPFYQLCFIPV
Chain of Glucocorticoid receptor (Homo sapiens) (P04150 whole entry, looked up, the tested form may be a part): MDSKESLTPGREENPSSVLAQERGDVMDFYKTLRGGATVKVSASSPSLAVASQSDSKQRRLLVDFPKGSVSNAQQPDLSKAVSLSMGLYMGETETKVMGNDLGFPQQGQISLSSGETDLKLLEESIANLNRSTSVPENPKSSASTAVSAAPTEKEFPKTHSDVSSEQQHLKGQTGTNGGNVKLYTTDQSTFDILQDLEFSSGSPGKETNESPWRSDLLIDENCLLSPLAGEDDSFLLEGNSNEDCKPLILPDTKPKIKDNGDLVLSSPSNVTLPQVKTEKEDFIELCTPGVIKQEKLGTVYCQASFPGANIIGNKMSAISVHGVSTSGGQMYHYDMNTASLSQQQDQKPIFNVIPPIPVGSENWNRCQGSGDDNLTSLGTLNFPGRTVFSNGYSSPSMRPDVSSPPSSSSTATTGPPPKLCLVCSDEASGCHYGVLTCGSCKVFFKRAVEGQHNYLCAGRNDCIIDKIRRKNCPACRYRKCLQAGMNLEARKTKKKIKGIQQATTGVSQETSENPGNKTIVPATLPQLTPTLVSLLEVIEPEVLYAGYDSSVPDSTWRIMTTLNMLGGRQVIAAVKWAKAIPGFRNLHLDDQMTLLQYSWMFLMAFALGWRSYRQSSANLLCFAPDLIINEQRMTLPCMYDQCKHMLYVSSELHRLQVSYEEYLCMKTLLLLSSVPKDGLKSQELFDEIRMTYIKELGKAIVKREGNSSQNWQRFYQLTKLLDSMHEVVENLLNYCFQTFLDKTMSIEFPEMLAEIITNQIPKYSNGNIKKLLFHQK
Chain of 3',5'-cyclic-AMP phosphodiesterase 4B (Homo sapiens) (Q07343 whole entry, looked up): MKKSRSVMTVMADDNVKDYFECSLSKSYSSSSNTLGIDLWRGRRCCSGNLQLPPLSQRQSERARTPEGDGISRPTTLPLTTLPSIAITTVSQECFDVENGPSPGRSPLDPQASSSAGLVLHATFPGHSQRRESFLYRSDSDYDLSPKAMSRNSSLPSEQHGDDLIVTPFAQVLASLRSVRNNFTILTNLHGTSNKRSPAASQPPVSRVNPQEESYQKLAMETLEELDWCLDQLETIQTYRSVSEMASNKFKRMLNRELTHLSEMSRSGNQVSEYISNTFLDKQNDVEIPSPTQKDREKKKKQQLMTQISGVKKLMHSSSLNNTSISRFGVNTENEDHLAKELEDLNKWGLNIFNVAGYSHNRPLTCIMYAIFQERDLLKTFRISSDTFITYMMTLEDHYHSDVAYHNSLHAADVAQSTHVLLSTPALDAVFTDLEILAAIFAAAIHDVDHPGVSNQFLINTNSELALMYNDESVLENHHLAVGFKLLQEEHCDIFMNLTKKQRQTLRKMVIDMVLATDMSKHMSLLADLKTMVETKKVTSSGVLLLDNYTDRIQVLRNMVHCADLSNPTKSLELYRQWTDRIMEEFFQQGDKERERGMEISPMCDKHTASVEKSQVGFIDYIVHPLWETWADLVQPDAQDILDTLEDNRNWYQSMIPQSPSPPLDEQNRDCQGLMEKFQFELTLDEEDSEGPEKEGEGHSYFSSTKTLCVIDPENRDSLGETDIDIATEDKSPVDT
Chain of Cytochrome P450 1A2 (Homo sapiens) (P05177 whole entry, looked up): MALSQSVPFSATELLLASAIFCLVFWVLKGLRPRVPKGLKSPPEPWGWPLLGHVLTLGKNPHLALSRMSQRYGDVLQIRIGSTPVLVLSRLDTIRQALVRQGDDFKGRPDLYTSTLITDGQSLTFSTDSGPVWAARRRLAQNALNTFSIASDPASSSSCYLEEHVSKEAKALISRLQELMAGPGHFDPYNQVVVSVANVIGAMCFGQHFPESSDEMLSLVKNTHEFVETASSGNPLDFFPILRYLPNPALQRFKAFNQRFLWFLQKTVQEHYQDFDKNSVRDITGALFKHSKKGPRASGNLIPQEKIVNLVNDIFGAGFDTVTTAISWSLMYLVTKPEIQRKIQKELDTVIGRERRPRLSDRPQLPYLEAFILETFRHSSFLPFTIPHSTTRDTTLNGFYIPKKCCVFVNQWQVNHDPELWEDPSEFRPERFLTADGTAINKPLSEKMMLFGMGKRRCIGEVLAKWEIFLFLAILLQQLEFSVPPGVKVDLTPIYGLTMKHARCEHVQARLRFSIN
Chain of Cytochrome P450 3A4 (Homo sapiens) (P08684 whole entry, looked up): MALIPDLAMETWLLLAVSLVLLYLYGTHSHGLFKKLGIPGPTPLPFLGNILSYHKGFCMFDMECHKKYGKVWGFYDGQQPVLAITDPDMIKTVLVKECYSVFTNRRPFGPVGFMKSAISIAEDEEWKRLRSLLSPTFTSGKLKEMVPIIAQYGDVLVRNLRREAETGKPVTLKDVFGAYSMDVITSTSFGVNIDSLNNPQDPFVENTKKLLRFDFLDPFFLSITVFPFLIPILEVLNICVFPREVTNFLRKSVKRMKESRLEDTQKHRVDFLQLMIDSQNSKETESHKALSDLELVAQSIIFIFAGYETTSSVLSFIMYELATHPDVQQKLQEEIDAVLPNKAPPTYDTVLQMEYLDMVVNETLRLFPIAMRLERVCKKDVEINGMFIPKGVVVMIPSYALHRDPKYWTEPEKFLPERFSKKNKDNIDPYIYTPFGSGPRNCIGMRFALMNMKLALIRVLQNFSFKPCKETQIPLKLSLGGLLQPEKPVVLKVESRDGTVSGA
Chain of Ubiquitin carboxyl-terminal hydrolase 1 (Homo sapiens) (O94782 whole entry, looked up): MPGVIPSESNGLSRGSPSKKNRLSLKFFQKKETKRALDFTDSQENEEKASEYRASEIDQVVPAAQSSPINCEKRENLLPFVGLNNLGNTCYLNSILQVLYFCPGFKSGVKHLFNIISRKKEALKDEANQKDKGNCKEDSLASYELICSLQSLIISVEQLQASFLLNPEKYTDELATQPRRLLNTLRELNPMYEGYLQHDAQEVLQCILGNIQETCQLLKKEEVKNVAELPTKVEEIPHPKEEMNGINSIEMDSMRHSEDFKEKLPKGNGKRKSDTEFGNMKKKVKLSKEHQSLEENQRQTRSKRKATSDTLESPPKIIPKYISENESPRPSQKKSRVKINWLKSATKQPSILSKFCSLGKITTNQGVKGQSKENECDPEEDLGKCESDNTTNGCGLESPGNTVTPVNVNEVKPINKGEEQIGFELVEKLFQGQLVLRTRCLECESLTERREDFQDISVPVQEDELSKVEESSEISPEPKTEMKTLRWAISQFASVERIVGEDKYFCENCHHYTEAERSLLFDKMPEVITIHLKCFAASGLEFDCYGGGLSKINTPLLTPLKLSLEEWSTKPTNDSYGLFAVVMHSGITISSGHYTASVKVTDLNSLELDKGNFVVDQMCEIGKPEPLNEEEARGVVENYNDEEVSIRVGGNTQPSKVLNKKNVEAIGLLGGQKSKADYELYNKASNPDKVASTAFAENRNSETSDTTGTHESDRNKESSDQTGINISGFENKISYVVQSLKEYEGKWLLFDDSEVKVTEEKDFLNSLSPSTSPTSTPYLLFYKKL
Chain of Guanine nucleotide-binding protein G(i) subunit alpha-1 (Homo sapiens) (P63096 whole entry, looked up): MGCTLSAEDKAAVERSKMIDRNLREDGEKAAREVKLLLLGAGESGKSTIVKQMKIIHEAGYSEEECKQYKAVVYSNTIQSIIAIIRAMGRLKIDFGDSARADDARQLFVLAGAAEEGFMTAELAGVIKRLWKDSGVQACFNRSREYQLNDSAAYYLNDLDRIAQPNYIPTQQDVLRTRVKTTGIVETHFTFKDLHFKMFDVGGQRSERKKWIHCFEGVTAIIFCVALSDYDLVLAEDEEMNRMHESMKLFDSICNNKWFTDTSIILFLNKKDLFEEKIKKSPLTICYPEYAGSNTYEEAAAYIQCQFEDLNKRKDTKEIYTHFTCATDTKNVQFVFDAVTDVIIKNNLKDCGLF

As to `O=C1C(c2ccccn2)=[N+]([O-])c2ccccc21`, the Potency in experiment [1] and in experiment [2] was > 46 µM (inactive) throughout. The Potency result in experiment [3], in [4], in experiment [6], in [7] and in experiment [8] was “inactive” each time. The activity change, negative = inhibition in experiment [5] was 3.2% (inactive). For the same compound, the max response was found to be 20% in experiment [5] (setting [20]) and 22.9% in experiment [5] (setting [21]).
For the compound `C[C@@H](C(=O)O)c1ccc(-c2ccccc2)c(F)c1`, the Potency in [9] is 10 µM (active); in [1] it was > 20.6 µM (inactive) and > 46 µM (inactive); in experiment [2], > 20.6 µM (inactive) and > 46 µM (inactive); in [12], 631 nM (active). The activity change, negative = inhibition in experiment [10] (at 17.2 µM (top of the series)) is 3.63% (inactive). Also, the activity, negative = inhibition in experiment [11] (at 17.2 µM (top of the series)) was 1.05% (inactive). Besides, the Potency result in experiment [3], in experiment [4], in experiment [13], in experiment [6], in experiment [7] and in experiment [8] was “inactive” in each case.
For the compound `COc1ccc2c(c1)CCC1[C@@H]2CCC2(C)[C@@H](NCCCCCCN3C(=O)C=CC3=O)CC[C@@H]12` (stereo partly drawn), the Potency in [1] and in experiment [2] was > 46 µM (inactive) throughout. Moreover, the Potency result in [3], in experiment [4], in experiment [6], in experiment [7] and in [8] was “inactive” throughout. Moreover, in experiment [5], the activity change, negative = inhibition is -5.78% (inactive). For the same compound, the results for the max response in [5] (setting [20]) and in [5] (setting [21]) were 16.2% and 8.52%, respectively.
As to `C[C@@H](/C=C\c1cccc(Oc2ccc(F)cc2)c1)N(O)C(N)=O`, the activity change, negative = inhibition in experiment [14] was -29.9% (inactive); in experiment [10] (at 38 µM (top of the series)), -4.07% (inactive). Moreover, the Potency in experiment [9] is 1 µM (active) and 158 nM (active); in experiment [1], > 46 µM (inactive); in experiment [2], > 46 µM (inactive); in experiment [12] it was 1.58 µM (active) and 3.98 µM (active). In experiment [11] (at 38 µM (top of the series)), the activity, negative = inhibition is 13.8% (inactive). For the same compound, the Potency entry in experiment [3], in experiment [4], in [16], in [17], in [18] and in [6] was “inactive” throughout. The Potency result in experiment [7] and in experiment [8] was “inactive” each time. The call in experiment [15] and in experiment [19] was inactive.
For the compound `O=C1CC2(CCCC2)CC(=O)N1CCNC[C@H]1COc2ccccc2O1`, the Potency entry in experiment [4], in [13], in experiment [6], in experiment [7] and in experiment [8] was “inactive” throughout. The activity change, negative = inhibition in [5] is -0.603% (inactive). The max response in [5] (setting [20]) amounted to 16.6%; in [5] (setting [21]), 17.5%.
Regarding `Cc1nccn1CC1CCC2C(C1=O)c1ccccc1N2C` (stereo not drawn), the Potency result in [7] and in experiment [8] was “inactive” each time.
Regarding `O=C(Nc1ccccc1)N[C@H]1C[C@H](C(=O)O)Nc2cc(Cl)cc(Cl)c21`, the Potency in experiment [2] is > 46 µM (inactive). For the same compound, the Potency result in experiment [4], in [16], in experiment [6], in [7] and in experiment [8] was “inactive” each time. In [5], the activity change, negative = inhibition is 6.02% (inactive). Further, the max response was -4.62% in experiment [5] (setting [20]) and 0.745% in [5] (setting [21]).

For the origin of these results see PubChem BioAssay (NCATS).
